Data reported in PubChem BioAssay AID488835 (Broad Institute, 2010).
Screen size: about 1,400 compounds; about 140 (10%) were called active. Only a sample is shown. Potency and affinity values are given separately. Values without a mark were called inactive.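 How the source made its calls: active means Half-maximal inhibitory dose from the fit at or below ten times the top valid tested dose; inconclusive means Invalid fit, or flat curve showing 30 to 70% inhibition; inactive means the rest.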

What follows are molecules tested against Lysine-specific demethylase 4C (Homo sapiens) (UniProt Q9H3R0) (assay: inhibition of JMJD2C H3K9me3 demethylation – biochemical, DELFIA europium, cherry-picked samples, dose response (AID 488835;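 further: signal is the H3K9me2 demethylation product detected by a dimethyl-specific antibody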)). Conditions: GST-JMJD2C(1-420); series mostly up to 6 µM; activity change, negative = inhibition: at the top concentration.
Lysine-specific demethylase 4C (Homo sapiens), sequence (Q9H3R0 1-420 limits assumed): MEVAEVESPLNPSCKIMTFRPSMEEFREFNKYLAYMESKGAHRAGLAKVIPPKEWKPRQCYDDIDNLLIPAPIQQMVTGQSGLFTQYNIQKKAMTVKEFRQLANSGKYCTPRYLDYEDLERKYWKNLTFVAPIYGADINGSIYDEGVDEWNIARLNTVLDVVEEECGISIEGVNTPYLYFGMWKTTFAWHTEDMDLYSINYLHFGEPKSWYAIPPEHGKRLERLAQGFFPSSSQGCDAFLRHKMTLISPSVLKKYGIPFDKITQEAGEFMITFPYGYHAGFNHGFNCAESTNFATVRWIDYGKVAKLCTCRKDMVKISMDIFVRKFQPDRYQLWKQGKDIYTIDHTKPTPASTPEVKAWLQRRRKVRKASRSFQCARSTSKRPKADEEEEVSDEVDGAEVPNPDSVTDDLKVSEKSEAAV

Row | SMILES | activity change, negative = inhibition [%]
1 | CN(C(=O)c1ccccn1)c1nnc(-c2ccccn2)s1 | 4.97
2 | Nc1ccc2oc(-c3ccccn3)nc2c1 | 1.06
3 | O=C(N/N=C/c1nn(-c2ccccc2)cc1-c1ccccc1)c1ccncc1 | 0.372
4 | CCCC(=O)Nc1ccc(C(=O)NCC2CCCO2)cc1 (centres undefined) | 3.13
5 | CS(=O)(=O)N(CCc1ccccc1)CC(=O)NCC1CCCO1 (centres undefined) | 4.93
6 | Cc1cc(C)n(-c2nnc(C)n2/N=C/c2ccco2)n1 | -0.704
7 | O=C(O)c1cc2cc(Cl)ccc2oc1=O | -0.508
8 | O=C(CSc1nc2ccccc2c(=O)n1Cc1ccccc1)NCc1ccco1 | -2.03
9 | CCOC(=O)Cn1c(=O)cnc2ccccc21 | 5.57
10 | O=[N+]([O-])c1ccccc1/C=C/C=N/n1c(-c2ccc(Cl)cc2)n[nH]c1=S | -7.26
11 | CC(C)(C)n1ncc2c(=O)n(Cc3ccccc3Br)cnc21 | -1.56
12 | O=C(OCC(=O)N1CCCC1)c1ccc(S(=O)(=O)Nc2ccccc2)cc1 | -1.48
13 | CCN(CC)c1ccc(C(=O)OCC(=O)N2CCCC2)cc1 | 8.43
14 | C[C@H](CO)N1C[C@H](C)[C@@H](CN(C)C(=O)NC2CCCCC2)Oc2c(NC(=O)c3ccncc3)cccc2C1=O | -0.139
15 | CCC(=O)N1c2ccc(S(=O)(=O)CCC(=O)NCCC3=CCCCC3)cc2CC1C (centres undefined) | -5.61
16 | Brc1ccc(-c2csc(N3CCc4ccccc4C3)n2)cc1 | -8.29
17 | COc1ccc(-n2c(C)cc(/C=N/Nc3nnc(C)n3N)c2C)cc1 | -7.05
18 | O=C(N/N=C/c1ccc([N+](=O)[O-])o1)c1cn(-c2ccccc2)nc1-c1ccc(F)cc1 | -0.632
19 | Cc1cccc(C)c1NC(=S)NN(Cc1ccccc1)c1ccccc1 | 9.61
20 | CCN(CC)CCCOc1ccc(C)cc1Br | -1.23
21 | O=C(C1CCC1)N(CCc1ccccc1)Cc1nc2ccccc2c(=O)[nH]1 | 2.65
22 | O=C(Nc1ccc(Cl)cc1)N1CCN(c2ccccc2)CC1 | 5.66
23 | COc1ccc(NC(=S)N2CCC(C(=O)N3CCCCCC3)CC2)cc1 | 6.3
24 | COc1ccc(C(C(C(=O)c2ccco2)N2CCOCC2)N2CCOCC2)cc1 (centres undefined) | 5.71
25 | CCN1C(=O)C(C(=O)Nc2ccc(OC)cc2)C2CC1(C)Oc1ccccc12 (centres undefined) | 4.42

Row | SMILES | activity change, negative = inhibition [%]
26 | COc1ccc(CC(=O)Nc2ccc(S(=O)(=O)N(C)C)cc2)cc1OC | 2.27
27 | Cc1onc(-c2c(F)cccc2Cl)c1C(=O)N1CCN(S(C)(=O)=O)CC1 | 12.7
28 | N/C(=N\OC(=O)COc1cc(Cl)c(Cl)cc1Cl)c1ccncc1 | -1.87
29 | CN(C)S(=O)(=O)c1cccc(NC(=S)NCc2ccc3c(c2)OCO3)c1 | 1.74
30 | C=CCNC(=S)Nc1ccc(N2CCOCC2)c(S(=O)(=O)Nc2ccccc2Cl)c1 | 3.98
31 | O=C(NCc1cccc(F)c1)C1CCN(S(=O)(=O)Cc2ccccc2)CC1 | -2.41
32 | COc1ccc(S(=O)(=O)N2CCC(C(=O)N3CCc4ccccc4C3)CC2)cc1 | 4.71
33 | COc1ccc(C2CC(=O)C=C(NNS(=O)(=O)c3ccc(C)cc3)C2)cc1 (centres undefined) | 0.334
34 | COCCn1nnnc1C(C(C)C)N1CCCC(C)C1 (centres undefined) | -1.09
35 | COc1ccc(NS(=O)(=O)c2cccc(C(=O)OCC(=O)Nc3cc(C)on3)c2)cc1 | 2.59
36 | CCc1ccc(S(=O)(=O)Nc2nnc(N)s2)cc1 | 6.79
37 | O=C(NCCNc1ccc([N+](=O)[O-])cc1C(F)(F)F)c1ccccc1 | 5.47
38 | COC(=O)COc1ccc(S(=O)(=O)N2CCOCC2)cc1C | 5.36
39 | COc1ccccc1C(c1nnnn1Cc1ccccc1)N1CCN(C2CCCC2)CC1 (centres undefined) | -4.86
40 | C/C=C(\C)c1nnc(NC(=O)C(C)C)s1 | 9.8
41 | CCOC(=O)N1CCN(C(=S)NC(=O)c2ccc(F)cc2)CC1 | -2.89
42 | COc1ccc(-c2nn(-c3ccccc3)cc2CNC(C)Cn2cncn2)c(F)c1 (centres undefined) | -4.46
43 | CCOc1ccc(N2CC(C(=O)Nc3nnc(Cc4ccc(OC)cc4)s3)CC2=O)cc1 (centres undefined) | 4.76
44 | CCCCN1CC[C@H]2C=CC[C@@H](C(=O)Nc3ccc(OC)cc3)[C@H]2C1=O | 8.42
45 | O=S(=O)(Nc1ccccc1)c1ccc(NS(=O)(=O)c2c(F)cccc2F)cc1 | -0.423
46 | C[C@H](CO)N1C[C@H](C)[C@@H](CN(C)C(=O)Nc2ccc(C(F)(F)F)cc2)Oc2c(NC(=O)Nc3ccc4c(c3)OCO4)cccc2C1=O | 3.68
47 | COc1cc(/C=N/Nc2ccccc2)ccc1OC(=O)c1cccs1 | -0.0417
48 | COc1cc(/C=N/N2C(=O)C3C4c5ccccc5C(c5ccccc54)C3C2=O)ccc1O (centres undefined) | -0.389
49 | COc1ccc(/C=N/Nc2ncnc(Cl)c2N)cc1OC | -1.24
